From PubChem BioAssay (NCI)
Compounds without any hit were thinned out: in the full panel of roughly 83,000, 20% have a hit.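 Each cell line was grown in a 96-well plate and treated with one concentration of compound for 48 hours. Values below 10 were considered active.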 Values without a mark were called inactive. Active and inactive are the calls of the source.

Experiments:
Assay in all cases: NCI-60 one-dose screen, 48 h (100 = growth as untreated, 0 = no growth, -100 = all killed)
Conditions in all cases: 10 µM unless noted
RPMI-8226 leukemia = test system: RPMI-8226 leukemia
OVCAR-8 ovarian = test system: OVCAR-8 ovarian
OVCAR-5 ovarian = test system: OVCAR-5 ovarian
OVCAR-4 ovarian = test system: OVCAR-4 ovarian
SK-OV-3 ovarian = test system: SK-OV-3 ovarian
IGROV1 ovarian = test system: IGROV1 ovarian
OVCAR-3 ovarian = test system: OVCAR-3 ovarian
HS 578T breast = test system: HS 578T breast
NCI/ADR-RES ovarian = test system: NCI/ADR-RES ovarian
BT-549 breast = test system: BT-549 breast
MDA-MB-435 melanoma = test system: MDA-MB-435 melanoma
SW-620 colon = test system: SW-620 colon
MCF7 breast = test system: MCF7 breast
HCT-116 colon = test system: HCT-116 colon
HCC-2998 colon = test system: HCC-2998 colon
KM12 colon = test system: KM12 colon
T-47D breast = test system: T-47D breast

SMILES	growth (RPMI-8226 leukemia)	growth (OVCAR-8 ovarian)	growth (OVCAR-5 ovarian)	growth (OVCAR-4 ovarian)	growth (SK-OV-3 ovarian)	growth (IGROV1 ovarian)	growth (OVCAR-3 ovarian)	growth (HS 578T breast)	growth (NCI/ADR-RES ovarian)	growth (BT-549 breast)	growth (MDA-MB-435 melanoma)	growth (SW-620 colon)	growth (MCF7 breast)	growth (HCT-116 colon) [%]	growth (HCC-2998 colon)	growth (KM12 colon)	growth (T-47D breast)
CS(=O)(=O)c1ccc(-c2nc3cc(Cl)ccc3n2CC(=O)NO)cc1	90.9%	88.3%	100%	87.6%	96.4%	88.4%	96.1%	93.2%	108%	97.6%	106%	96.2%	81.3%	103	115%	93.9%	
COc1ccc(/C=N/NC(=O)Cn2c(-c3ccc(S(C)(=O)=O)cc3)nc3cc(Cl)ccc32)cc1	9.21% (active)	19.7%	36.8%	55.5%	12.6%	33.3%	-1.53% (active)	36.8%	5.86% (active)	43.1%	-17.8% (active)	30.5%	17.2%	11.8	19.4%	13.3%	
O=C1C=CC(=Nc2cc(Br)c(O)c(Br)c2)C=C1	-18.9% (active)	66.7%	94.7%	50.1%	117%	72.1%	32%	83.8%	63.9%	55.1%	36.1%	46.4%	40.1%	43.5	102%	94.7%	70.7%
CC(C)OC(=O)OCOP(=O)(OCOC(=O)OC(C)C)C1CCCN(O)C1=O (stereo not given)	11.8%	2.91% (active)	73.4%	36%	5.92% (active)	9.36% (active)	33.5%	7.77% (active)	39.2%	22.8%	47.3%	32.3%	31.9%	13.4	23.7%	9.54% (active)	
Cc1nc2ccccc2c(/C=C/c2ccc(Cl)cc2)c1C(=O)/C=C/c1ccc(Cl)cc1	-17.4% (active)	5.4% (active)	-45.6% (active)	0.984% (active)	28.4%	-51.8% (active)	-70.6% (active)	-4.76% (active)	-15.4% (active)		-51.4% (active)	-37.4% (active)	3.86% (active)		-74.7% (active)	-38.4% (active)	-15.3% (active)
C=C1c2c(C)nn(-c3ccc(N)cc3)c2N(C)C23CC1C1(C)c4c(C)nn(-c5ccc(N)cc5)c4N(C)C(C)(CC12)C3 (stereo not given)	40.9%	71%	101%	70.7%	70.6%	100%	78.4%	90.6%	78.8%	72.7%	70.4%	77.1%	24.8%	33.5	85.8%	68.3%	
C=CC(=O)Nc1cccc(C)c1Nc1cc(-c2cccnc2Cc2c(C)c(OC)cc(OC)c2C)ncn1	-24.1% (active)	3.17% (active)	57.5%	41.9%	28.7%	42.6%	0.807% (active)	29.6%	35.3%	5.86% (active)	19.9%	24.8%	8.59% (active)	15.8	71.1%	17.6%	
CN1CCN(C(=O)[C@]23CCC(C)(C)C[C@@H]2C2=CC[C@@H]4[C@@]5(C)Cc6c([nH]c7ccccc67)C(C)(C)[C@@H]5CC[C@@]4(C)[C@]2(C)CC3)CC1	71.6%	79.6%	79.8%	72%	76.8%	84.4%	78.3%	73.2%	89.9%	97%	84.6%	96.4%	69.9%	70.7	99.4%	76.3%	
CN(C)S(=O)(=O)n1cnc([C@@H]2[C@@H]3C(=O)OC[C@@H]3C[C@]23N=CN(Cc2ccccc2)C3=O)c1	-8.51% (active)	107%	96.7%	79.6%	107%	113%	105%	100%	102%	116%	108%	97.3%	100%	100	98.6%	104%	102%
